The whole screen tested about 1,400 compounds, of which about 350 (25%) were called active. Another 2% or so got no clear call; they are omitted. No rule for the calls is given here. Only a sample is shown. Results with a measured potency or affinity are listed apart.
Test: inhibitors of Clostridioides difficile proliferation – 4-point retest, confirmation (AID 1224921);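 also: plate controls were DMSO wells for no effect and levofloxacin 16 µg/mL wells for full effect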
Settings: Clostridioides difficile clinical isolate growth, OD600, 24 h, stronger effect = lower value; at 30 µM unless noted

Max activity, inactive:
CC(C)CC#Cc1ccc2c(c1)O[C@@H](CN(C)Cc1cccnc1)[C@@H](C)CN([C@@H](C)CO)S2(=O)=O 22.6%
O=C(C[C@@H]1C[C@H]2c3cc(NC(=O)Nc4ccc(C(F)(F)F)cc4)ccc3O[C@H]2[C@@H](CO)O1)NCCc1ccccc1 46.3%
COc1ccc(-c2ccc([C@@H]3[C@@H](C#N)N(C(=O)c4cccc(F)c4)[C@H]3CO)cc2)cc1 19.5%
COc1ccc(C#Cc2ccc3c(c2)O[C@@H](CN(C)C)[C@H](C)CN([C@H](C)CO)S3(=O)=O)cc1 12.4% [at 8 µM]
CCC(=O)Nc1ccc2c(c1)OC[C@@H](C)N(CC1CCCCC1)C[C@@H](C)[C@@H](OC)CN(C)C2=O -9.08% [at 8 µM]
COc1cccc(NC(=O)N[C@H]2C=C[C@H](CC(=O)Nc3ccc(-c4ccccc4)cc3)O[C@@H]2CO)c1 43%
C[C@H]1CN([C@@H](C)CO)S(=O)(=O)c2ccc(C3=CCCCC3)cc2O[C@H]1CN(C)Cc1ccncc1 40.6%
C[C@H]1CN([C@@H](C)CO)C(=O)c2cc(/C=C/c3ccccc3)cnc2O[C@@H]1CN(C)C(=O)CN(C)C -3.88% [at 0.5 µM]
C[C@H](CO)N1C[C@H](C)[C@@H](CN(C)Cc2cccnc2)Oc2cc(C3=CCCCC3)ccc2S1(=O)=O 29%
N#C[C@@H]1[C@@H](c2ccc(C#Cc3ccccc3F)cc2)[C@H](CO)N1C(=O)C1CCCCC1 38.8%
C[C@@H]1CN([C@@H](C)CO)C(=O)c2c(c3ccccc3n2C)-c2ccccc2CO[C@H]1CN(C)S(=O)(=O)c1cccc(C#N)c1 31.4%
O=C(C[C@@H]1C[C@H]2c3cc(NC(=O)Nc4ccc(C(F)(F)F)cc4)ccc3O[C@H]2[C@@H](CO)O1)NCc1ccc(Cl)cc1 -9.79% [at 8 µM]
C[C@@H]1CN([C@H](C)CO)S(=O)(=O)c2ccc(C3=CCCCC3)cc2O[C@H]1CN(C)Cc1ccncc1 -20.4% [at 1.95 µM]
CN1C(=O)c2cc(NC(=O)c3ccc(C(F)(F)F)cc3)ccc2OC[C@H]2O[C@H](CC(=O)NCc3ccc4c(c3)OCO4)CC[C@H]21 -12.1% [at 0.5 µM]
C[C@@H]1CN([C@@H](C)CO)C(=O)c2cc(C#C[C@@H](C)O)cnc2O[C@@H]1CN(C)Cc1ccc(-c2ccccc2)cc1 27.9%
CCCNC(=O)[C@@H]1[C@@H](CO)[C@@H]2Cn3c(cccc3=O)[C@H]1N2C(=O)NCCC -6.96%
CO[C@@H]1CN(C)C(=O)c2cc(NC(=O)Nc3cccc(Cl)c3)ccc2OC[C@H](C)N(C(=O)Nc2c(C)noc2C)C[C@H]1C -9.85%
COC(=O)[C@H]1[C@H](CO)[C@H]2Cn3c(ccc(-c4cccc(F)c4)c3=O)[C@H]2N1S(C)(=O)=O 23.4%
COC(=O)[C@@H]1[C@@H](CO)[C@@H]2Cn3c(ccc(-c4cccc(F)c4)c3=O)[C@@H]2N1C(C)=O 11.6% [at 8 µM]
COCC1CC(c2ccccc2)OC(c2ccc(NC(=O)CCCCCCC(=O)O)cc2)O1 (centres undefined) 17.9%
C[C@H]1CN([C@@H](C)CO)S(=O)(=O)c2ccc(/C=C/c3ccccc3)cc2O[C@@H]1CN(C)Cc1cccnc1 -24.8% [at 0.5 µM]
CC(C)CC#Cc1ccc2c(c1)O[C@H](CN(C)Cc1ccc(F)cc1)[C@H](C)CN([C@H](C)CO)S2(=O)=O 23.3% [at 8 µM]
C[C@@H]1CN([C@H](C)CO)S(=O)(=O)c2ccc(/C=C/c3ccccc3)cc2O[C@H]1CN(C)C 57%
CC(C)CC#Cc1ccc2c(c1)O[C@H](CN(C)Cc1ccc(F)cc1)[C@@H](C)CN([C@@H](C)CO)S2(=O)=O 30.5% [at 1.95 µM]
C[C@H]1CN([C@@H](C)CO)S(=O)(=O)c2ccc(/C=C/c3ccccc3)cc2O[C@@H]1CN(C)C 16.2%
C[C@@H]1CN([C@@H](C)CO)S(=O)(=O)c2ccc(/C=C/c3ccccc3)cc2O[C@@H]1CN(C)Cc1cccnc1 -27.8% [at 1.95 µM]
CO[C@H]1CN(C)C(=O)c2cc(NC(=O)NC(C)C)ccc2OC[C@H](C)N(Cc2ccccn2)C[C@@H]1C -9.04% [at 1.95 µM]
C[C@H](CO)N1C[C@H](C)[C@H](CN(C)C(=O)C2CCC2)Oc2ncc(C#Cc3cccc(F)c3)cc2C1=O 15.1% [at 8 µM]
C[C@H](NC(=O)C[C@H]1C=C[C@@H](NC(=O)C2CCC2)[C@H](CO)O1)c1ccccc1 -11.6%
CNC[C@@H]1Oc2cc(-c3ccccc3F)ccc2S(=O)(=O)N([C@@H](C)CO)C[C@H]1C 20.5%
O=C(N[C@@H]1C=C[C@@H](CC(=O)N2CCCCC2)O[C@@H]1CO)c1ccc2c(c1)OCO2 15.7% [at 8 µM]
CO[C@H]1CN(C)C(=O)c2cc(NS(=O)(=O)c3cccc(F)c3)ccc2OC[C@@H](C)N(Cc2cc(F)ccc2F)C[C@@H]1C 33.9%
C[C@H]1CN([C@@H](C)CO)S(=O)(=O)c2ccc(C#CCC3CCCC3)cc2O[C@@H]1CN(C)C -13.1% [at 1.95 µM]
N#C[C@H]1[C@@H](c2ccc(C3=CCCCC3)cc2)[C@H](CO)N1S(=O)(=O)c1ccccc1 -7.4% [at 1.95 µM]
N#C[C@@H]1[C@@H](c2ccc(C#Cc3cccnc3)cc2)[C@@H](CO)N1C(=O)C1CCCCC1 27.2%
CCC(=O)N(C)C[C@H]1Oc2cc(C#CCC3CCCC3)ccc2S(=O)(=O)N([C@@H](C)CO)C[C@@H]1C 24.3%
C[C@H](CO)N1C[C@H](C)[C@H](CN(C)C)Oc2cc(C#CCC3CCCC3)ccc2S1(=O)=O 37%
C[C@@H]1CN([C@H](C)CO)S(=O)(=O)c2ccc(C#CCC3CCCC3)cc2O[C@@H]1CN(C)C 14.7% [at 8 µM]
C[C@@H]1CN([C@@H](C)CO)S(=O)(=O)c2ccc(C#CCC3CCCC3)cc2O[C@H]1CN(C)C(=O)CN(C)C -17.9%

From PubChem BioAssay AID1224921 (Broad Institute, 2016)
